Our source for the INHIBITION values is ChEMBL document CHEMBL4513216, “Probing the Open Global Health Chemical Diversity Library for Multistage-Active Starting Points for Next-Generation Antimalarials” (ACS Infect Dis, 2020).

Among all 69,000 compounds or so, about 8,600 (12%) showed an effect of 50% or more. The entries come from a sample that favours strong results as a whole.

The test relates to Plasmodium berghei. The test can be described thus: Screen against P. berghei liver stage (PbLuc), transformed with Luciferase, at 10uM. It is filed as functional, HepG2. Particulars: tested at 10 uM.
Regarding `COc1coc(C(=O)Nc2nc(C)cs2)cc1=O`, the INHIBITION was found to be 5.03%.

Consider `COc1ccc(C2=Nn3c(CCCN)nnc3-c3ccccc3C2)cc1`, for which the INHIBITION was 18.4%. The same measure for `COCC(=O)N1CCCCC1c1ccnc(Nc2ncc(C)s2)n1` (centres undefined): 48.4%; for `c1ccc2sc(N3CCCC(Cn4cncn4)C3)nc2c1` (centres undefined): 54.5%. For `CCCc1c(C2CCOC(C)(C)C2)nc(N)c(C#N)c1-c1cnn(C)c1` (centres undefined), the INHIBITION was 4.15%. Then `Cc1nc(CCNC(Cc2ccncc2)C(F)(F)F)cs1` (centres undefined), with 59.3%; and `CCn1c(=O)n(CCC(=O)N(C)Cc2ccc(C)o2)c2ccccc21`, with 15.4%; and `CC(C)c1noc(CN2CCCN(Cc3cccs3)CC2)n1`, with 11.6%. Consider `O=C(c1ccc(COc2ccc(Cl)cc2)o1)N1N=CCC1(O)C(F)(F)F` (centres undefined), for which the INHIBITION was found to be 89.3%.

As to `CSc1ccc(CN2CCn3nc(CNC(C)=O)cc3C2)cc1`, the INHIBITION came out at -89.3%.

In the case of `Cc1nc(CN2CCO[C@@H]3CN(Cc4ccccn4)CC[C@@H]3C2)cs1`, the INHIBITION is on record as 42.3%.

For `c1nc2n(c1CN1CCCC1)CCN(C1CCOCC1)CC2`, the INHIBITION is on record as 80%.

Take `Cc1nn(C)c2nc(-c3ccccn3)nc(NC[C@@H]3CCCO3)c12`: the INHIBITION was found to be 10.4%.

Consider `Cc1cnc(C)c(N2CCC3(CCCN(C4CCOCC4)C3=O)C2)n1` (centres undefined), for which the INHIBITION came to -30%. Then `CC(CCN1CCOCC1)NC(=O)c1cccc(C(F)(F)F)c1F` (centres undefined), with 35%.

Take `Cc1noc(C)c1CN1CCO[C@H]2CN(C(=O)C3CCOCC3)C[C@H]21`: the INHIBITION is 29.4%.

Take `Cc1cnc(CNC(=O)[C@@]23CCO[C@@H]2CCNC3)cn1`: the INHIBITION is listed as 49.4%. Regarding `Cc1n[nH]c(C)c1CNCC(O)c1cccc(Cl)c1` (centres undefined), the INHIBITION is on record as 46%. The same measure for `COc1ccc(CC(=O)N2CCN(c3nccn3C)CC2)cc1`: 40%; for `CN(C)CCn1c2c(ccc1=O)CC(NC(=O)c1cnccn1)CC2` (centres undefined): 14.6%.

Consider `O=C(Nc1ccccc1-c1ccccc1)NC1CCC2(C1)OCCO2` (centres undefined), for which the INHIBITION is -6.67%. Then `Cc1cnc(CN(C)C2CCN(CC(=O)Nc3nccs3)C2)o1` (centres undefined), with 9.14%. As for `CCN(CC1=CCN(C)CC1)C(=O)CCOC`, the INHIBITION turned out to be 29.5%. The same measure for `CCN(CC(F)(F)F)C(=O)C1CCCN(Cc2cscn2)C1` (centres undefined): -116%; for `Cn1cc2c(n1)C(COCC1CC1)CN(Cc1ccccn1)C2` (centres undefined): 12.5%.

`O=C1CN(c2ccc(CNC(=O)Nc3nccs3)cc2)CCN1`: the INHIBITION is reported as 13.8%.

As for `CNc1cc(C(=O)N2CCOC(C(=O)NC3CCCC3)C2)ccn1` (centres undefined), the INHIBITION is on record as -23.4%. Turning to `CCOCC1c2c(ncn2C(C)C)CCN1C(=O)C1CC1` (centres undefined), the INHIBITION is 76.4%.

In the case of `Cc1cc(C(=O)N2CCCC3(COCCN(CCN(C)C)C3)C2)no1` (centres undefined), the INHIBITION is on record as 56.1%. The same measure for `CCN1C[C@H]2CCN(C(=O)c3cc[nH]n3)CC[C@H]2S1(=O)=O`: 63.5%; for `O=C(c1ccncn1)N1CCC[C@]2(C[C@H](Oc3ncccc3F)CO2)C1`: -10.3%. Then `Cc1nn(C)c2nc(N3CCCCC3c3nccs3)sc12` (centres undefined), with 28.7%; and `COCCN1CCC2(CC1)CC(c1cccnc1)CO2` (centres undefined), with 16.4%. The same measure for `CCn1nc(C(C)C)cc1C(=O)NCc1nc2ccc(OC)cc2[nH]1`: 37.6%; for `CNC(=O)c1cc(NC(=O)Nc2cnn(CC(C)C)c2)ccc1F`: 1.56%; for `O=C1CSC(c2ccccc2)c2c(n(C3CCOCC3)[nH]c2=O)N1` (centres undefined): 32.2%.

Take `CC(C)NCC1OCCc2cn(C)nc21` (centres undefined): the INHIBITION came out at 55.5%. The same measure for `Cc1ccc(Cn2nc(C)c3c(C(=O)O)c(Cl)c(C)nc32)cc1`: 3.52%; for `COc1cc(C(=O)O)ccc1OCC(=O)NCCc1ccccc1`: 37.4%; for `CN(C)CCC1CN(C(=O)c2cccc3c2OCC3)CCO1` (centres undefined): -15.1%. `CCc1nc(CN2CCCN(C(=O)CC(C)OC)CC2)cs1` (centres undefined): the INHIBITION came to 43.3%. The same measure for `OC(CN(Cc1ccccc1)Cc1ccccn1)c1cccs1` (centres undefined): 55.9%. The same measure for `CCS(=O)(=O)CCNC(=O)c1ccc(-c2ccc(C)cc2)cc1F`: 8.47%. The same measure for `CN1CC(c2cc(O)nc(NCc3ccccc3Cl)n2)CC1=O` (centres undefined): 30.4%; for `COCc1nc(C(=O)OCC2CCN(c3ccccc3)C2)cs1` (centres undefined): 18.3%.

As to `O=C(c1ccc(NCc2cccc(F)c2)cc1)N1CCCC1`, the INHIBITION is reported as -16.1%. Then `CC(C)CC(O)C1CCN(Cc2ccc(N(C)C)nc2)CC1` (centres undefined), with 10.6%; and `O=C(Cc1n[nH]c(-c2cncc(Br)c2)n1)NCc1ccncc1`, with 29.4%.

For `CC(C)OCCCN(CC(=O)N1CCNCC1)C(=O)c1ccc(F)cc1`, the INHIBITION turned out to be 55.7%. Then `O=C(O)c1cc(C=Cc2cccc3ccccc23)ncn1`, with 8.05%; and `NC(=O)COc1ccc(CN2CCC(O)(CN3CCCCC3)C2)cc1Cl` (centres undefined), with 50.5%.

As to `Cc1cnc(N2CC3(CCN(Cc4cccnc4)C3)C2)nc1`, the INHIBITION was 27.2%. Then `O=C1O[C@@H]2CN(c3cnccn3)C[C@@H]2N1CCCc1ccc(F)cc1`, with 9.4%; and `CCCC(=O)N1CCC(c2cc3cccnc3c(O)n2)CC1`, with 1.62%; and `Cc1ccc2cc(C(=O)N3CCS(=O)(=O)CC3)[nH]c2c1`, with 53.6%. As for `NC1(c2nc(-c3cccs3)cc(=O)[nH]2)CCCC1`, the INHIBITION came to -35.8%. Then `Cc1cc(-c2cnc(N3CCSCC3)nc2C(C)C)on1`, with 50.8%. The same measure for `O=C(NCCCOc1cccnc1)c1cn(Cc2ccccc2F)nn1`: 12.9%; for `Cc1ncccc1NC(=O)[C@@H]1CC[C@@H]2[C@@H](CCN2Cc2cnn(C)c2)O1`: 0.734%. The same measure for `CC(C)NC(=O)CN(C)CC(=O)Nc1ccnn1C(C)C1CC1` (centres undefined): -164%; for `CN(C)S(=O)(=O)N1CCCC(C)(c2ncc(C(N)=O)s2)C1` (centres undefined): 23.9%; for `Cc1cnc(C(=O)N2C[C@@H]3CN(CC4CCCC4)CCO[C@@H]3C2)cn1`: 13.6%.

As to `CN(C)c1cc(C(=O)N2CCCN(Cc3cscn3)CC2)ccn1`, the INHIBITION was 20.1%. Then `COCC1COCCC12CCN(S(=O)(=O)c1ccccc1)CC2` (centres undefined), with -27.1%; and `COCC(=O)N1CC[C@H]2C[C@H](c3nnc(C4CC4)o3)O[C@@H]2C1`, with -6.3%; and `O=C(CCN1CCCCO1)NCc1cn2c(n1)SCC2`, with 78.4%. As to `CCn1ncc(CN2C[C@@H]3CCCN3C[C@@H]2CCSC)c1C`, the INHIBITION was 46%.

As for `CC(C)COC(C)C(=O)NCc1ccccc1Cn1ccnc1` (centres undefined), the INHIBITION is 32.3%. The same measure for `CN1CCN(Cc2cnc3n2CCN(Cc2cccnc2)CC3)CC1`: -1.36%. Then `CCc1cnc(N2C[C@@H]3C[C@H](C(=O)NC)[C@H](C2)O3)nc1`, with -45.8%; and `CCN(CC)S(=O)(=O)N1C[C@H]2CC[C@@H](C1)N(Cc1cscn1)C2=O`, with 51.1%. Then `COc1cc(CCC(=O)NC2CCN(C)CC2)ccc1OCC(F)(F)F`, with -14.7%; and `Cc1ccc(C(C)N(C)CCS(=O)(=O)CCC(N)=O)cc1` (centres undefined), with 56.3%. On to `CCCn1cc(NC(=O)c2cccc(CN3CC=CC3)c2)nn1`, for which the INHIBITION worked out at -57.5%. Take `Cc1ccc(C(=O)NCC2(O)CCOCC2)cc1F`: the INHIBITION was determined as 48.4%. Then `CN1C(Cn2cccn2)C[C@@H]2CN(Cc3cnn(C)c3)CC[C@@H]21` (some centres undefined), with -10.3%. On to `O=C(C[S+]([O-])Cc1ccc(F)cc1Cl)N1CCc2sccc2C1` (centres undefined), for which the INHIBITION worked out at -3.96%. Then `COc1ccc2cc(CN(C)CCc3cn[nH]c3)c(=O)[nH]c2c1`, with 36.5%; and `Cc1ccc(C(=O)N2CC[C@@]3(O)CCCC[C@H]3C2)cc1`, with 56.3%. The same measure for `COCCNC(=O)c1ccc2ccc(N(C)CC3CC3)n2c1`: 26%; for `O=C(NCCOC1CCCCC1)c1ccc(-c2ccco2)[nH]c1=O`: -14.6%. Then `CN(C)C(=O)CN1C[C@H]2CC[C@@H](C1)N(Cc1ccc(Cl)cc1Cl)C2`, with 19.1%; and `Cc1ccc(NC(=O)Cn2cc(I)cn2)cc1C`, with 66.5%; and `O=C(CN1CCCCCC1)NCc1ccc2[nH]c(=O)[nH]c2c1`, with -20.1%. For `NS(=O)(=O)CCCNC(=O)C1(c2cccc(Cl)c2)CC1`, the INHIBITION came to 11.8%. The same measure for `c1cc(N2CCCC2c2cnccn2)ncn1` (centres undefined): -3.31%; for `O=C(NCCn1ccnc1-c1cc2n(n1)CCCNC2)c1ccncc1`: 32%; for `Cc1cc(-n2nnc(C(=O)O)c2-c2ccncc2)ccc1F`: 49.9%. The same measure for `COCc1nc(CNC2CCC3(CCNCC3)CC2)no1`: 12.1%. Then `Cc1ccc(N2CCCc3sc(C(=O)NCC4CCCO4)nc32)nn1` (centres undefined), with 15.4%; and `Cc1cnc(CN2CCOC(Cn3nc(C)cc3C)C2)cn1` (centres undefined), with 32.9%. As for `Cc1ccc(CNC(=O)c2ccc(=O)n(C)n2)c(OC2CCCC2)c1`, the INHIBITION turned out to be 5.91%. The same measure for `Fc1ccc(CN2CCCn3nnc(COCC4CC4)c3C2)cc1`: 46.6%; for `CS(=O)(=O)N1CCc2[nH]nc(Cc3cccs3)c2C1`: 0.472%; for `Cc1cc(N2CCOCC2)ccc1NC(C)c1nc(C(C)(C)C)no1` (centres undefined): 14.9%.

Turning to `O=C(CN(CC(O)c1ccc(F)cc1)C1CC1)NCc1cccs1` (centres undefined), the INHIBITION came out at 65.4%. The same measure for `CN(C)CCO[C@H]1CN(C(=O)c2cccs2)[C@@H]2COC[C@H]12`: -19.1%; for `COc1cccc(-c2cc(C(=O)NCCCC(F)(F)F)[nH]n2)c1`: -16%.

On to `COc1ccc(S(=O)(=O)N[C@H]2CN(C(C)=O)C[C@@H]2C(C)C)cc1F`, for which the INHIBITION is recorded as 17.7%. Then `CCN(CC)c1ncccc1CNCc1ccc(-c2ccn[nH]2)s1`, with 27.6%; and `Cc1noc(C)c1-c1nc(C2CCCN(C(=O)CN)C2)ccc1CO` (centres undefined), with 37.1%; and `CS(=O)(=O)N1CC(=O)N(CCCc2ccccc2)CC(O)C1` (centres undefined), with 42.7%.

In the case of `CN1CCCC1CCn1ccnc1-c1ccc2ccccc2n1` (centres undefined), the INHIBITION is reported as 72.3%.

Take `CC(C)(O)CNC(=O)NCc1nccn1CCc1ccccc1`: the INHIBITION is on record as -4.63%.
